Results taken from PubChem BioAssay.
Calls of active or inactive are those of the source.

Legend:
Albumin (Bos taurus) = Albumin (Bos taurus) (UniProt P02769); assay: bovine serum albumin binders on microarray, profiling panel, artefact control for SMM control protein annotation, biochemical, small-molecule microarray, Alexa647 label, 635/667 nm fluorescence (AID 1118); settings: BSA-A647 binding, fluorescence 635 nm, higher = more signal;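 also: score merges 667 nm emission intensity and signal-to-noise per printed compound spot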
[1] = small-molecule microarray binders of probe aXIP, primary screen, biochemical, NeuroSMM set, 635/667 nm fluorescence (AID 1119); settings: higher = more signal, called active from +8 up or from −8 down;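 also: probe is the protein aXip251-270 applied at 1 µg/mL to compound-printed slides; binding of probe to printed compounds measured as 667 nm fluorescence plus signal to noise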
[2] = small-molecule binders of probe aNOTCH3, primary screen, biochemical, small-molecule microarray, 635/667 nm fluorescence (AID 1120); settings: higher = more signal;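 also: probe is a biotin-tagged antibody raised against NOTCH3 rather than NOTCH3 protein; score merges spot fluorescence near 667 nm with spot signal to noise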
[3] = small-molecule binders of probe aNOTCH2, primary screen, biochemical, small-molecule microarray, 635/667 nm fluorescence (AID 1121); settings: higher = more signal;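 also: score merges feature fluorescence read at 667 nm with its signal to noise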
[4] = biological target: Carbonic anhydrase 2 (Homo sapiens) (UniProt P00918); assay: CAII small-molecule binders, profiling panel, biochemical, small-molecule microarray, Alexa647-labelled CAII (AID 1122); settings: CAII-A647 binding fluorescence, higher = more signal
[5] = COS7 lysate on small-molecule microarray, probe aHis, 635 nm (AID 1123); settings: COS7 cell lysate, fluorescence, higher = more signal;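 also: z-score combines 667nm fluorescence intensity with signal-to-noise per printed compound spot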
[6] = compound binding in COS7 lysate, probe aLAP1, primary screen, cell lysate, small-molecule microarray (AID 1124); settings: probe aLAP1, fluorescence, higher = more signal;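 also: lysate comes from COS7 cells expressing LAP1 and is applied at 0.3 µg/mL; score merges spot fluorescence near 667 nm with signal-to-noise over triplicate slides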
Sam68 (KHDRBS1) = assay: Sam68 small-molecule binders, primary screen, biochemical, small-molecule microarray, 635 nm fluorescence (AID 1125); settings: small-molecule microarray binding, higher = more signal;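 also: score merges 667 nm channel intensity with signal to noise over triplicate slides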
[7] = system: Chordin-like protein 2 (CHRDL2); assay: CHRDL2 small-molecule binders, primary screen, biochemical, small-molecule microarray, 635 nm fluorescence (AID 1126); settings: small-molecule microarray binding, fluorescence 635 nm; higher = more signal;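 also: printed compound slides probed with Chrdl2 protein at 4 µg/mL for 1 h at 4 C; score merges 667 nm emission intensity with signal to noise over three replicate slides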
[8] = biological target: Concanavalin-A (Canavalia ensiformis) (UniProt P02866); assay: ConA small-molecule binders, primary screen, artefact control for SMM control protein annotation, biochemical, small-molecule microarray, Alexa647 label, 635 nm (AID 1127); settings: ConA-A647 binding fluorescence, higher = more signal;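 also: z combines 667 nm emission intensity with signal-to-noise across three replicate slides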
[9] = anti-His antibody binders, primary screen, artefact control for SMM control protein annotation, biochemical, small-molecule microarray, 635 nm fluorescence (AID 1128); settings: anti-His Alexa647 antibody binding, higher = more signal;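 also: score merges feature fluorescence with signal-to-noise for each printed compound spot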
[10] = system: Human papillomavirus type 1a E7 protein (residues 1-88); assay: HPV1a E7 small-molecule binders, primary screen, biochemical, small-molecule microarray, residues 1-88, 635 nm (AID 1129); settings: small-molecule microarray binding, fluorescence 635 nm; higher = more signal
[11] = biological target: Focal adhesion kinase 1 (Homo sapiens) (UniProt Q05397); assay: small-molecule microarray binders of FAK, primary screen, biochemical, 635/667 nm fluorescence, BSA, DTT (AID 1130); settings: PTK2 binding, 635 nm fluorescence, higher = more signal;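 also: composite of spot emission at 667 nm and signal to noise over triplicate slides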
[12] = system: Fibrinogen (Alexa647-labelled); assay: fibrinogen binders on compound microarrays, profiling panel, artefact control for SMM control-protein annotation, biochemical, small-molecule microarray, 635/667 nm fluorescence (AID 1131); settings: fibrinogen-A647 binding fluorescence, higher = more signal;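 also: z-score merges 667 nm fluorescence with per-spot signal-to-noise over triplicate slides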
[13] = biological target: Follistatin (Homo sapiens) (UniProt P19883); assay: follistatin binders on small-molecule microarrays, primary screen, biochemical, small-molecule microarray, 635/667 nm fluorescence (AID 1132); settings: FST binding, 635 nm fluorescence, higher = more signal
[14] = biological target: Fibroblast growth factor 2 (Homo sapiens) (UniProt P09038); assay: FGF2 binders on small-molecule microarrays, primary screen, biochemical, small-molecule microarray, 635/667 nm fluorescence (AID 1133); settings: small-molecule microarray binding, FGF2, fluorescence 635/667; higher = more signal
[15] = mitochondrial membrane potential change in A549 cells, profiling panel, cell-based, JC-1 fluorescence, basal, 24 h, 100 nL (AID 1138); settings: higher = more signal;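 also: A549 lung adenocarcinoma cells under basal conditions with no added stimulus; test concentration not given here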
Lefty1 = Lefty1 binders on small-molecule microarrays, primary screen, biochemical, small-molecule microarray, 635/667 nm fluorescence (AID 1139); settings: small-molecule microarray binding, fluorescence 635/667; higher = more signal
[16] = system: wheat germ agglutinin (Triticum aestivum), Alexa647-labelled; assay: wheat germ agglutinin binders on compound microarrays, profiling panel, artefact control for SMM control-protein annotation, biochemical, small-molecule microarray, 635/667 nm fluorescence (AID 1140); settings: WGA-A647 binding, 635 nm fluorescence, higher = more signal;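 also: score merges 667 nm feature emission with signal to noise over triplicate slides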
[17] = biological target: Luciferin 4-monooxygenase (Photinus pyralis) (UniProt P08659); assay: firefly luciferase enzyme inhibitors, primary screen, biochemical, luminescence, purified enzyme, 2006 set (AID 1141); settings: SteadyGlo luminescence, 30 min, higher = more signal, called active from +8 up or from −8 down;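 also: cell-free assay with purified firefly luciferase at 100 ng per well in PBS; test concentration not given here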
Sequence of Luciferin 4-monooxygenase (Photinus pyralis) (P08659 whole entry, looked up): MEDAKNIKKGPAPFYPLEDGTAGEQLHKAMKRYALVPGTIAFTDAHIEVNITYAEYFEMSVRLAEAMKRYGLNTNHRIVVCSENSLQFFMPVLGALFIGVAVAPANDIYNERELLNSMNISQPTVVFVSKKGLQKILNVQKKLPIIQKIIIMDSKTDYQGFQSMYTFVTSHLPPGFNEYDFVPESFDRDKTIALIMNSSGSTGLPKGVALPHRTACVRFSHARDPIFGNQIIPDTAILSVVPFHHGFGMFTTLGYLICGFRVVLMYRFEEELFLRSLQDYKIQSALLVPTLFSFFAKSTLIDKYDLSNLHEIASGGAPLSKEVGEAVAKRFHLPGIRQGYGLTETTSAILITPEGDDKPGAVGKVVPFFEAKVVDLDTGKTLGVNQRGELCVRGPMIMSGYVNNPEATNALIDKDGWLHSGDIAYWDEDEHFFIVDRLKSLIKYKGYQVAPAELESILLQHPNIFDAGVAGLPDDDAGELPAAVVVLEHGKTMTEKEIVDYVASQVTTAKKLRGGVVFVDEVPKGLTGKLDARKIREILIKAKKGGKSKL

Sequence of Fibroblast growth factor 2 (Homo sapiens) (P09038 whole entry, looked up): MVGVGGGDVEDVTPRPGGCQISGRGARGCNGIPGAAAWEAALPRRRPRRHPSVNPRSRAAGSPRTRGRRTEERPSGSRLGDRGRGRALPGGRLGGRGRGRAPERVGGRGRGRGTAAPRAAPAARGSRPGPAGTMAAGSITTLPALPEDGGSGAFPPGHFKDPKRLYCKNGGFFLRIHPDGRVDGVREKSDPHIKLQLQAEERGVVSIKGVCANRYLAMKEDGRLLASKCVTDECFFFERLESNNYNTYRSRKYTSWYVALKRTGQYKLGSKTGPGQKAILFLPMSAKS
Sequence of Follistatin (Homo sapiens) (P19883 whole entry, looked up): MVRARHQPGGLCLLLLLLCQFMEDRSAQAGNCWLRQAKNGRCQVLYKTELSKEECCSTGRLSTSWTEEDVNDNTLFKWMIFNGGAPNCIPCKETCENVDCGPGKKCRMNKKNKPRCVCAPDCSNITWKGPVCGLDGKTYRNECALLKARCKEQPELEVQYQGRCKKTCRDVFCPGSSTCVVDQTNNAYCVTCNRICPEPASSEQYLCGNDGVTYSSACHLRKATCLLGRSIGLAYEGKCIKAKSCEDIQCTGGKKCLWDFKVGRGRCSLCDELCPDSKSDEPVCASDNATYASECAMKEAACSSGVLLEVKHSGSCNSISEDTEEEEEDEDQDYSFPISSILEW
Sequence of Albumin (Bos taurus) (P02769 whole entry, looked up): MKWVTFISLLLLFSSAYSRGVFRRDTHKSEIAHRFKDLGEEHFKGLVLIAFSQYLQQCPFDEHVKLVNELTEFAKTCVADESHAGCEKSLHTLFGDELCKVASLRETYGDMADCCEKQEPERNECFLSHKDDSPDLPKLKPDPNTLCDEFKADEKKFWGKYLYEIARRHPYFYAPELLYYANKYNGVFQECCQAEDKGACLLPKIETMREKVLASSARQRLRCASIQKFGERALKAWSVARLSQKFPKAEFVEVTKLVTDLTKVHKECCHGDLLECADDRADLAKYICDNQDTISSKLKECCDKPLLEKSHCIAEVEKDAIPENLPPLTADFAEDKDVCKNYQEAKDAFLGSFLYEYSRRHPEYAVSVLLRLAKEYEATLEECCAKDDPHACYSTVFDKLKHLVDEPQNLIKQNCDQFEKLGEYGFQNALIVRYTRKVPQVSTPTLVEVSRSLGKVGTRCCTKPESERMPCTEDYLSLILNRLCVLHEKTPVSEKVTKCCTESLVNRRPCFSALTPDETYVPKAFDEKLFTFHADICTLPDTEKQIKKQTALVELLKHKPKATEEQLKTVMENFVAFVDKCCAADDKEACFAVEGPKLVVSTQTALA
Sequence of Concanavalin-A (Canavalia ensiformis) (P02866 whole entry, looked up): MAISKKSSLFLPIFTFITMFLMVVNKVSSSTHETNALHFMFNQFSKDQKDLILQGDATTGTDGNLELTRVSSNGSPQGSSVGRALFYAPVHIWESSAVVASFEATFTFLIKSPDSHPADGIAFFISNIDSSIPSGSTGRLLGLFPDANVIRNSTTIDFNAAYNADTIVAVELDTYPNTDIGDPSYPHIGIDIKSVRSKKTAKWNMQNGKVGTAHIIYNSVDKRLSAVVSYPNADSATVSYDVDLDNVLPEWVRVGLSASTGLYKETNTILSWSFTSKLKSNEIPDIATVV
Sequence of Focal adhesion kinase 1 (Homo sapiens) (Q05397 whole entry, looked up): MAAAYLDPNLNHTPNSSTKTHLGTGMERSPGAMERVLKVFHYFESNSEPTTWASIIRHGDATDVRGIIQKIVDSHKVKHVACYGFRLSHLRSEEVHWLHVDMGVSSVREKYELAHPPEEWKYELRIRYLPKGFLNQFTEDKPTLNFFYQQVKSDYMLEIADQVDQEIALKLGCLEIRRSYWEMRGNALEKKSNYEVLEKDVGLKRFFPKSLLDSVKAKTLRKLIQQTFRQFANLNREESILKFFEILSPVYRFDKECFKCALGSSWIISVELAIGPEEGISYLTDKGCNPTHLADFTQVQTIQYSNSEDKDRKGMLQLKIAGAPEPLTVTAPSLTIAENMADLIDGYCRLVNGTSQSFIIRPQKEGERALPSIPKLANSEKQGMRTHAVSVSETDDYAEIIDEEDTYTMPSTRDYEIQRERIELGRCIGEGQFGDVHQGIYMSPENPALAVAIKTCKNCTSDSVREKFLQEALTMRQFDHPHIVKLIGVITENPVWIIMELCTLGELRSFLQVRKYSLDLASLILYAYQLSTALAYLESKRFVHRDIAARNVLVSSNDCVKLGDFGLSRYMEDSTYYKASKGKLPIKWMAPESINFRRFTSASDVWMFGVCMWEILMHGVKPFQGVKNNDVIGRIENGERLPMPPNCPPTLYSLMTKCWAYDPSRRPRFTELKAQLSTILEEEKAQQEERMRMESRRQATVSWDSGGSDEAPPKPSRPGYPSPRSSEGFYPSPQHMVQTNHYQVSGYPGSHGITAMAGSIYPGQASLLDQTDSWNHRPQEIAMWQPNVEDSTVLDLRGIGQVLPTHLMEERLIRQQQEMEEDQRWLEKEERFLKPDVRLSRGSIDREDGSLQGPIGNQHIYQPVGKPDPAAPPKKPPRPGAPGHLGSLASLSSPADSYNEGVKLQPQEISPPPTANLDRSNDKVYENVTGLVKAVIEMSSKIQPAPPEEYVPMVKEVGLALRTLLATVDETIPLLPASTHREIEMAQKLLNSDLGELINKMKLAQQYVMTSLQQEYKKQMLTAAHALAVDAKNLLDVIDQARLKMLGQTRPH

Row | Structure (SMILES) | composite z-score (Albumin (Bos taurus)) | composite Z-score [1] | composite z-score [2] | composite z-score [3] | composite z-score [4] | composite z-score [5] | composite z-score [6] | composite z-score (Sam68 (KHDRBS1)) | composite z-score [7] | composite z-score [8] | composite z-score [9] | composite z-score [10] | composite z-score [11] | composite z-score [12] | composite z-score [13] | composite z-score [14] | z-score [15] | composite z-score (Lefty1) | composite z-score [16] | z-score [17]
1 | [N-]=[N+]=NCc1ccccc1C[C@]1(C(=O)NCCN2CCOCC2)N=C(c2ccc(OCCCO)cc2)O[C@H]1c1ccccc1 | 0.528 | 0.356 (inactive) | 0.408 | -0.126 | 0.668 | 1.78 | 0.488 | 1.3 | -1.03 | 0.885 | 0.478 | 1.22 | 0.378 | 1.01 | 1.39 | 0.473 | 1.02 | 0.649 | 0.556 | 0.375 (inactive)
2 | COCCCNC(=O)[C@]1(Cc2ccccc2)N=C(c2ccc(OCCCO)cc2)O[C@@H]1c1ccccc1N=[N+]=[N-] | 0.855 | 0.454 (inactive) | 0.0999 | -0.106 | 0.502 | 0.0137 | 0.287 | 1.29 | -0.26 | 1.1 | 0.36 | 1.22 | -0.0142 | 0.977 | 1.25 | 0.401 | -0.141 | 0.276 | 0.544 | -4.67 (inactive)
3 | O=C1O[C@H](c2ccccc2)[C@H](c2ccccc2)N2[C@H]1[C@@H](C(=O)NC[C@H](O)c1ccccc1)[C@]1(C(=O)Nc3ccccc31)[C@H]2c1ccccc1OCCO | 0.426 | 0.16 (inactive) | -0.171 | -0.138 | 0.613 | 1.84 | 0.571 | 0.772 | 0.0939 | 1.02 | 2.24 | 1.22 | 0.271 | 0.916 | 0.455 | 0.538 | -0.789 | 0.799 | 0.356 | -11 (active)
4 | COC(=O)[C@@]1(Cc2ccc(OC)cc2)[C@H]2c3cc(C(=O)N(C)C)n(Cc4cc(F)c(F)c(F)c4)c3C[C@H]2CN1C(=O)c1ccccc1 | 0.895 | -0.37 (inactive) | 0.578 | 0.212 | 0.767 | 2.73 | 0.331 | 1.11 | -0.0554 | 1.13 | 1 | 1.21 | 1.86 | 1.01 | 0.761 | -0.965 | -0.787 | 0.0601 | 0.952 | 1.07 (inactive)
5 | [N-]=[N+]=NCc1ccccc1[C@H]1OC(c2ccc(OCCCO)cc2)=N[C@@]1(Cc1ccccc1)C(N)=O | 0.883 | -0.379 (inactive) | 0.391 | 0.0029 | 0.589 | 2.29 | 0.112 | 1.29 | -0.797 | 1.19 | 1.85 | 1.24 | 0.5 | 1.04 | 0.405 | -0.135 | 2.44 | -0.572 | 1.37 | -1.89 (inactive)
6 | O=C1OCC=C[C@H]2OC34C=CCN(CCN5CCOCC5)C(=O)[C@H]3N(CCCCCO)C(=O)[C@@H]4[C@@H]12 (stereo not given in full) | 0.485 | -0.232 (inactive) | 0.0694 | -0.117 | 0.829 | 2.03 | -0.723 | -0.229 | 0.129 | 0.476 | 2.23 | -0.277 | 0.311 | -0.155 | -0.307 | -0.12 | -0.829 | -0.0262 | 0.28 | -0.346 (inactive)
7 | CCOC(=O)C[C@H]1[C@H](OC(=O)c2cc3ccccc3oc2=O)[C@@H](NC(=O)c2ccc3ccccc3n2)c2cc(OCCCO)ccc2N1C(=O)c1ccc2ccccc2n1 | -0.407 | 0.581 (inactive) | 0.255 | -0.0294 | 0.312 | 0.32 | 0.129 | 0.539 | 0.572 | 0.862 | 0.81 | 0.784 | 0.114 | 0.541 | 0.99 | 0.818 | 1.1 | 1.44 | 0.131 | -0.204 (inactive)
8 | CN(C)C(=O)[C@@]1(Cc2ccccc2N=[N+]=[N-])N=C(c2ccc(OCCCO)cc2)O[C@H]1c1ccccc1N=[N+]=[N-] | 0.89 | 0.167 (inactive) | 0.277 | 0.083 | 0.565 | 1.65 | 0.372 | 1.33 | 0.325 | 0.819 | 1.85 | 1.19 | 0.921 | 0.887 | 1.01 | -0.118 | 2.01 | 0.16 | 0.98 | -2.25 (inactive)
9 | CCCC=C(CCC)[C@@H](NS(=O)(=O)CC)c1ccccc1 | 0.929 | -0.112 (inactive) | 0.096 | -0.0194 | 0.532 | 1.68 | 0.177 | 1.29 | -0.462 | 1.04 | 0.365 | 1.18 | 0.655 | 0.976 | 0.322 | 0.152 | -1.72 | -0.346 | 0.265 | 2.1 (inactive)
10 | CC(C)C[C@@H]1NC(=O)[C@@]23C(=O)N[C@@H](Cc4ccccc4)C2[C@H](C)[C@@]2(C)O[C@H]2C3/C=C/C/C=C\CNC(=O)[C@@H]2CCCN2C1=O (stereo not given in full) | 0.777 | 0.572 (inactive) | -0.0026 | -0.129 | 0.391 | -0.351 | 0.339 | -0.747 | 0.698 | -0.838 | 0.886 | -1.05 | -0.0278 | -0.94 | 0.368 | 0.392 | 0.579 | 0.571 | -0.299 | 0.0046 (inactive)
